# Measured values: PubChem BioAssay
# Unmarked numbers belong to inactive results. Active and inactive are the calls of the source.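 The calls were made as follows, unless noted: active = growth inhibition above 50% at the single 2 µM test dose, taken to imply half-maximal potency below 2 µM; inactive = the rest.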
# Assay: antimalarial activity against Dd2 strain (AID 2302);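 also: 0% = DMSO untreated growth and 100% = chloroquine plus artemisinin killed control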
# Details: P. falciparum Dd2 in RBCs, LDH growth readout, 72 h; at 2 µM; active compounds read high
row,SMILES,growth inhibition
1,CC(C)COc1ccc(Cl)cc1Cc1ccc(-c2nc3cc(F)c(F)cc3[nH]2)o1,96% (active)
2,Oc1ccc(CCNc2nc(NCCCOc3cccc(CN4CCCCC4)c3Cl)nc(N3CCNCC3)n2)cc1,22%
3,O=c1[nH]c2c(cc1CNC1CCCCC1)c(-c1ccc(F)cc1)nn2-c1ccccc1,88% (active)
4,NC(N)=Nc1ccc(OCCCCCOc2ccc(N=C(N)N)cc2)cc1,100% (active)
5,COC(=O)c1cccc(CNCc2ccc(-c3ccc(-c4nc5ccc(C(F)(F)F)cc5[nH]4)s3)cc2)c1,96% (active)
6,COc1ccc2ncc(C#N)c(CCN3CCC(NCc4ccc5c(c4)NC(=O)CO5)CC3)c2c1,43%
7,CC(Nc1nc(Nc2ccc(F)cc2)nc(SCC(N)=O)n1)c1ccccc1 (stereo not drawn),87% (active)
8,Cn1ccnc1CNC(=O)c1ccc(-c2ccc(-c3nc4ccc(C(F)(F)F)cc4[nH]3)s2)cc1,43%
9,COc1cc2c(cc1S(=O)(=O)c1ccc(NC(=O)c3cccc(C(F)(F)F)c3)cc1)CCN(C)CC2,25%
10,CCOc1ccc2c(NN=Cc3cccc(F)c3)cc(C)nc2c1,100% (active)
11,Clc1ccc(OCc2ccccc2)c(-c2nc(-c3nc4ncc(Br)cc4[nH]3)cs2)c1,77% (active)
12,O=C(CC1CCCC1)Nc1ccc2c(c1)CCC2,-2%
13,Clc1ccccc1CNc1noc(-c2sccc2Br)n1,93% (active)
14,COc1ccc(NC(=O)Nc2ccc(-c3ccc(-c4nc5ccccc5[nH]4)cc3)cc2)cc1,27%
15,Nc1cc(-c2cc3c(OCc4ccccc4)cccc3[nH]2)ccn1,15%
16,CCNc1cc(C(=O)N[C@@H](Cc2ccccc2)[C@H](O)CNC2C3CC4CC(C3)CC2C4)cc(N2CCCCS2(=O)=O)c1 (stereo partly drawn),96% (active)
17,CCCNCc1ccc(-c2ccc(CN(C(=O)c3nn(-c4ccccc4)nc3C)C3CCOCC3)cc2)nc1,-6%
18,CN1CCCN(Cc2ccc(-c3cccc(NC(=O)c4cccc(C#N)c4)c3)cc2)CC1,64% (active)
19,COc1ccc(NC(=O)Nc2cccc(-c3ccc(-c4nc5ccc(C(F)(F)F)cc5[nH]4)cc3)c2)cc1,29%
20,CCC(C)NS(=O)(=O)c1ccc2nc(Nc3ccc(C)c(Cl)c3)n(C3CCCCC3)c2c1 (stereo not drawn),98% (active)

row,SMILES,growth inhibition
1,COc1ccc(N2CCN(CCCC/C=C/c3ccc(NC(=O)c4cc(Cl)cc(Cl)c4)cc3)CC2)c(OC)c1,39%
2,CC(C)(C)c1ccc(CN2CCC(NC(=O)c3cc(-c4cccc(C(F)(F)F)c4)cs3)C2)cc1 (stereo not drawn),85% (active)
3,COc1ccccc1/C=C/C(=O)NCCC1CCN(CCCCCNC(=O)/C=C/c2ccc(Cl)c(Cl)c2)CC1,0%
4,O=C(NC1CC1)c1cnc(N2CCC(Oc3ccc(Cl)cc3)CC2)c(Cl)c1,75% (active)
5,Cc1ccc(C=C2SC(=Nc3ccccc3)NC2=O)c(C)c1,90% (active)
6,O=C(Nc1cccc(-c2cc3ccccc3[nH]2)c1)C1CCN(Cc2ccccc2O)CC1,25%
7,C=CCN(c1nc(NC)nc(NCc2c(OC)cccc2OC)n1)C1CCCC1,70% (active)
8,O=C(/C=C/c1ccc(Cl)c(Cl)c1)NCCCCCN1CCCC(C(=O)Nc2cccc(Cl)c2)C1 (stereo not drawn),2%
9,CN(CCCNCc1ccc2ccccc2c1)CCCNCc1ccc2ccccc2c1,79% (active)
10,Fc1cccc(COc2ccc(Nc3ncnc4sc(C#CC5CCCCN5)cc34)cc2Cl)c1 (stereo not drawn),100% (active)
11,COc1ccc(-c2cc(NCc3ccc(-n4ccnc4)cc3)nc(Nc3ccccc3)n2)cc1,79% (active)
12,Cc1cc(NN=Cc2ccccc2Cl)c2cccc(C)c2n1,98% (active)
13,Cc1cc(CN2CCC(Nc3ncc(-c4ccsc4)c4nc(C(F)(F)F)ccc34)CC2)no1,67% (active)
14,O=C(/C=C/c1ccc(Cl)c(Cl)c1)NCCCCN1CCCN(C(=O)Nc2cc(Cl)cc(Cl)c2)CC1,1%
15,NC1CCN(c2nc(NCCCc3ccc(O)cc3)nc(NCc3ccccc3-c3ccccc3)n2)CC1,45%
16,O=C(Nc1cccc(C(F)(F)F)c1)Nc1nc2ccc([N+](=O)[O-])cc2s1,76% (active)
17,CC(=O)Nc1cccc(CNCc2ccc(-c3cnc(N4CCCC(c5ccccc5)C4)nc3)cc2)c1 (stereo not drawn),22%
18,CS(=O)(=O)N(c1cccc(F)c1)c1cc(C(=O)N[C@@H](Cc2ccccc2)[C@H](O)CNCc2cccc(C(F)(F)F)c2)cc(N2CCCC2=O)c1,92% (active)
19,CN(C)CCNC(=O)c1ccc(-c2cnc3ccc(NCc4ccc(Cl)c(Cl)c4)nn23)cc1,98% (active)

# Assay: HepG2 cytotoxicity, primary screen, cytotoxicity control for P. falciparum antimalarial project, cell-based, ATP luminescence (AID 2303;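 active = inhibition above 50%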;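 also: 0% = DMSO wells and 100% = digitonin-killed cells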)
# Details: HepG2 viability, 24-48 h, at 10 µM, active compounds read high
row,SMILES,inhibition
1,CC(C)COc1ccc(Cl)cc1Cc1ccc(-c2nc3cc(F)c(F)cc3[nH]2)o1,27%
2,Oc1ccc(CCNc2nc(NCCCOc3cccc(CN4CCCCC4)c3Cl)nc(N3CCNCC3)n2)cc1,26%
3,O=c1[nH]c2c(cc1CNC1CCCCC1)c(-c1ccc(F)cc1)nn2-c1ccccc1,8%
4,NC(N)=Nc1ccc(OCCCCCOc2ccc(N=C(N)N)cc2)cc1,12%
5,COC(=O)c1cccc(CNCc2ccc(-c3ccc(-c4nc5ccc(C(F)(F)F)cc5[nH]4)s3)cc2)c1,34%
6,COc1ccc2ncc(C#N)c(CCN3CCC(NCc4ccc5c(c4)NC(=O)CO5)CC3)c2c1,25%
7,CC(Nc1nc(Nc2ccc(F)cc2)nc(SCC(N)=O)n1)c1ccccc1 (stereo not drawn),14%
8,Cn1ccnc1CNC(=O)c1ccc(-c2ccc(-c3nc4ccc(C(F)(F)F)cc4[nH]3)s2)cc1,40%
9,COc1cc2c(cc1S(=O)(=O)c1ccc(NC(=O)c3cccc(C(F)(F)F)c3)cc1)CCN(C)CC2,18%
10,CCOc1ccc2c(NN=Cc3cccc(F)c3)cc(C)nc2c1,0%
11,Clc1ccc(OCc2ccccc2)c(-c2nc(-c3nc4ncc(Br)cc4[nH]3)cs2)c1,-7%
12,O=C(CC1CCCC1)Nc1ccc2c(c1)CCC2,-1%
13,Clc1ccccc1CNc1noc(-c2sccc2Br)n1,0%
14,COc1ccc(NC(=O)Nc2ccc(-c3ccc(-c4nc5ccccc5[nH]4)cc3)cc2)cc1,22%
15,Nc1cc(-c2cc3c(OCc4ccccc4)cccc3[nH]2)ccn1,23%
16,CCNc1cc(C(=O)N[C@@H](Cc2ccccc2)[C@H](O)CNC2C3CC4CC(C3)CC2C4)cc(N2CCCCS2(=O)=O)c1 (stereo partly drawn),-2%
17,CCCNCc1ccc(-c2ccc(CN(C(=O)c3nn(-c4ccccc4)nc3C)C3CCOCC3)cc2)nc1,14%
18,CN1CCCN(Cc2ccc(-c3cccc(NC(=O)c4cccc(C#N)c4)c3)cc2)CC1,17%
19,COc1ccc(NC(=O)Nc2cccc(-c3ccc(-c4nc5ccc(C(F)(F)F)cc5[nH]4)cc3)c2)cc1,46%
20,CCC(C)NS(=O)(=O)c1ccc2nc(Nc3ccc(C)c(Cl)c3)n(C3CCCCC3)c2c1 (stereo not drawn),-8%

row,SMILES,inhibition
1,COc1ccc(N2CCN(CCCC/C=C/c3ccc(NC(=O)c4cc(Cl)cc(Cl)c4)cc3)CC2)c(OC)c1,20%
2,CC(C)(C)c1ccc(CN2CCC(NC(=O)c3cc(-c4cccc(C(F)(F)F)c4)cs3)C2)cc1 (stereo not drawn),24%
3,COc1ccccc1/C=C/C(=O)NCCC1CCN(CCCCCNC(=O)/C=C/c2ccc(Cl)c(Cl)c2)CC1,34%
4,O=C(NC1CC1)c1cnc(N2CCC(Oc3ccc(Cl)cc3)CC2)c(Cl)c1,12%
5,Cc1ccc(C=C2SC(=Nc3ccccc3)NC2=O)c(C)c1,1%
6,O=C(Nc1cccc(-c2cc3ccccc3[nH]2)c1)C1CCN(Cc2ccccc2O)CC1,34%
7,C=CCN(c1nc(NC)nc(NCc2c(OC)cccc2OC)n1)C1CCCC1,18%
8,O=C(/C=C/c1ccc(Cl)c(Cl)c1)NCCCCCN1CCCC(C(=O)Nc2cccc(Cl)c2)C1 (stereo not drawn),41%
9,CN(CCCNCc1ccc2ccccc2c1)CCCNCc1ccc2ccccc2c1,100% (active)
10,Fc1cccc(COc2ccc(Nc3ncnc4sc(C#CC5CCCCN5)cc34)cc2Cl)c1 (stereo not drawn),30%
11,COc1ccc(-c2cc(NCc3ccc(-n4ccnc4)cc3)nc(Nc3ccccc3)n2)cc1,8%
12,Cc1cc(NN=Cc2ccccc2Cl)c2cccc(C)c2n1,10%
13,Cc1cc(CN2CCC(Nc3ncc(-c4ccsc4)c4nc(C(F)(F)F)ccc34)CC2)no1,8%
14,O=C(/C=C/c1ccc(Cl)c(Cl)c1)NCCCCN1CCCN(C(=O)Nc2cc(Cl)cc(Cl)c2)CC1,21%
15,NC1CCN(c2nc(NCCCc3ccc(O)cc3)nc(NCc3ccccc3-c3ccccc3)n2)CC1,11%
16,O=C(Nc1cccc(C(F)(F)F)c1)Nc1nc2ccc([N+](=O)[O-])cc2s1,81% (active)
17,CC(=O)Nc1cccc(CNCc2ccc(-c3cnc(N4CCCC(c5ccccc5)C4)nc3)cc2)c1 (stereo not drawn),16%
18,CS(=O)(=O)N(c1cccc(F)c1)c1cc(C(=O)N[C@@H](Cc2ccccc2)[C@H](O)CNCc2cccc(C(F)(F)F)c2)cc(N2CCCC2=O)c1,14%
19,CN(C)CCNC(=O)c1ccc(-c2cnc3ccc(NCc4ccc(Cl)c(Cl)c4)nn23)cc1,60% (active)
